{"source": "PubChem BioAssay AID463173", "about": "(ICCB-Longwood Screening Facility, Harvard Medical School, 2010)", "note": "In all, about 52,000 compounds went through this assay and about 4,300 (8.3%) were called active. Cut-off read from the data, not from the text of the source: active = survival mostly below about 52% (no sharp cut-off); inactive = mostly above about 56%. Only a selection was taken, and actives are over-represented in it overall."}
{"test_system": "DeltatarO mutant", "test": "S. aureus survival, RN4220 and DeltatarO strains – OD600, teichoic acid synthesis inhibitors, primary screen (AID 463173)", "conditions": "S. aureus RN4220 wild type/DeltatarO growth, OD600, 18 h, stronger effect = lower value, screened at 18.75 µg/mL (by protocol)"}
{"smiles": "O=C(C1CCC(CNS(=O)(=O)c2cccs2)CC1)N1CCN(c2ccc(Cl)cc2)CC1", "note": "(stereo not drawn)", "survival": "60% (inactive)"}
{"smiles": "COc1ccc(Cl)cc1NCc1nnc2n1CCCCC2", "survival": "8% (active)"}
{"smiles": "COc1ccc(Nc2nc(N)nc(CSc3nc4ccccc4s3)n2)cc1", "survival": "21% (active)"}
{"smiles": "CCOc1ccccc1Nc1ncnc2c1cnn2-c1ccc(C)cc1", "survival": "87% (inactive)"}
{"smiles": "CCOc1ccc(CCNC(=O)c2ccc3c(c2)c(C)c(C)n3Cc2ccccc2)cc1OCC", "survival": "83% (inactive)"}
{"smiles": "CC(C)c1ccc(C2=CC(c3cccc(Cl)c3)n3ncnc3N2)cc1", "note": "(stereo not drawn)", "survival": "-1% (active)"}
{"smiles": "COc1cccc(NC(=O)CSc2nc3ccccc3nc2N2CCOCC2)c1", "survival": "54% (inactive)"}
{"smiles": "Cc1ccc2onc(CC(=O)N3CCN(c4cccc(C)c4C)CC3)c2c1", "survival": "39% (active)"}
{"smiles": "CCN(C(=O)c1oc2ccc(S(=O)(=O)N3CCCCCC3)cc2c1C)c1ccccc1", "survival": "124% (inactive)"}
{"smiles": "Cc1ccc(CNC(=O)Cc2csc3ccccc23)cc1", "survival": "93% (inactive)"}
{"smiles": "Cc1ccc(C(=O)Nc2ccc3oc(-c4ccccc4C)nc3c2)cc1", "survival": "65% (inactive)"}
{"smiles": "CCN1C(=C(C#N)C#N)C=Cc2cc(C)ccc21", "survival": "70% (inactive)"}
{"smiles": "CCc1ccccc1NC(=O)Cn1nc(-c2cc(C)ccc2C)c2c(c1=O)CCCC2", "survival": "41% (active)"}
{"smiles": "Fc1ccc(C(c2nnc(-c3ccccc3)o2)N2CCN(c3cccc(Cl)c3)CC2)cc1", "note": "(stereo not drawn)", "survival": "91% (inactive)"}
{"smiles": "CCc1ccc(-n2nc(C)c3c(C(=O)N4CCN(c5ccccc5)CC4)cc(C)nc32)cc1", "survival": "94% (inactive)"}
{"smiles": "Cc1ccc(-c2cc(-c3coc4ccc(Cl)cc4c3=O)c3c(n2)-c2ccccc2OC3)cc1", "survival": "77% (inactive)"}
{"smiles": "CC(=O)c1ccc(NC(=O)CCCc2nc(-c3cccc(C)c3)no2)cc1", "survival": "69% (inactive)"}
{"smiles": "Cc1ccc(NC(=O)Cn2c(=O)ccc3cc(S(=O)(=O)N4CCCC4)ccc32)cc1N(C)C", "survival": "32% (active)"}
{"smiles": "Cc1ccccc1NC(=O)c1c(NC(=O)Cc2ccccc2)sc2c1CCC2", "survival": "29% (active)"}
{"smiles": "COc1ccccc1Nc1nn2c(=O)c3ccc(C(=O)N4CCCCC4)cc3nc2s1", "survival": "71% (inactive)"}
{"smiles": "CCc1ccccc1NC(=O)C1CCN(C2=NS(=O)(=O)C(c3ccc(C)c(C)c3)=C2C)CC1", "survival": "80% (inactive)"}
{"smiles": "CCOc1ccc(C(=O)CSc2nc3cc(C(=O)NC4CCCC4)ccc3c(=O)n2CC2CCCO2)cc1", "note": "(stereo not drawn)", "survival": "8% (active)"}
{"smiles": "Cc1ccc(C(=O)Nc2nnc(S(=O)(=O)N3CCCc4ccccc43)s2)cc1", "survival": "39% (active)"}
{"smiles": "COc1cccc(CNC(=O)c2cc(S(=O)(=O)N3CCCCCC3)cn2C)c1", "survival": "82% (inactive)"}
{"smiles": "CCCN(C(=O)c1cc2c(=O)oc3ccccc3c2s1)c1cccc(Cl)c1", "survival": "47% (inactive)"}
{"smiles": "CCOc1ccc(NC(=O)CCS(=O)(=O)c2ccc3nc(C)sc3c2)cc1", "survival": "55% (inactive)"}
{"smiles": "O=C(C1CCN(S(=O)(=O)c2cccs2)CC1)N1CCN(c2cccc(Cl)c2)CC1", "survival": "64% (inactive)"}
{"smiles": "COc1cccc(CNC(=O)c2cc3c(=O)n(Cc4cccnc4)ccc3nc2C)c1", "survival": "144% (inactive)"}
{"smiles": "CC(C)CCSc1nc2c(c(=O)n(C)c(=O)n2C)n1Cc1ccccc1Cl", "survival": "34% (active)"}
{"smiles": "CCc1ccc(C(c2ccccc2)c2c[nH]c3ccc(C)cc23)s1", "note": "(stereo not drawn)", "survival": "69% (inactive)"}
{"smiles": "O=C(Nc1cccc(Cl)c1)C1CCN(c2nc3ccccc3nc2C(F)(F)F)CC1", "survival": "70% (inactive)"}
{"smiles": "Cc1ccccc1-c1nnc(SCC(=O)N2CCCCC2)o1", "survival": "64% (inactive)"}
{"smiles": "CCc1cc(C(=O)NC(C)c2ccccc2)no1", "note": "(stereo not drawn)", "survival": "60% (inactive)"}
{"smiles": "Cc1c(Cl)cccc1NC(=O)C(=O)NCCc1csc2nc(-c3ccccc3F)nn12", "survival": "6% (active)"}
{"smiles": "CC12CN3CC(C)(CN(C1)C3(C)CSc1c[nH]c3ccccc13)C2=O", "note": "(stereo not drawn)", "survival": "76% (inactive)"}
{"smiles": "CCCCN1C(=O)C(O)(CC(=O)c2ccc(CC)cc2)c2cc(Br)ccc21", "note": "(stereo not drawn)", "survival": "32% (active)"}
{"smiles": "COc1ccc(NC(=O)CSC2=Nc3ccccc3C3=NC(CC(=O)NCc4ccc(F)cc4)C(=O)N23)cc1", "note": "(stereo not drawn)", "survival": "55% (inactive)"}
{"smiles": "Cc1ccc(N2CCN(C(=O)c3cc(S(=O)(=O)N4CCCCC4)c[nH]3)CC2)c(C)c1", "survival": "102% (inactive)"}
{"smiles": "COc1ccc2c(c1)c1c(c(=O)n(CCc3ccccc3)c(=O)n1Cc1cccc(C)c1)n2C", "survival": "70% (inactive)"}
{"smiles": "CCn1cnc2c(=O)oc3ccc(S(=O)(=O)Nc4ccc(OC)cc4)cc3c21", "survival": "75% (inactive)"}
{"smiles": "COc1ccc(CNC(=O)C2CCCN(S(=O)(=O)c3ccc4c(ccn4C)c3)C2)c(OC)c1", "note": "(stereo not drawn)", "survival": "25% (active)"}
{"smiles": "COc1cc(OC)c(NC(=O)c2cnn(-c3ccccc3)c2-n2cccc2)cc1Cl", "survival": "84% (inactive)"}
{"smiles": "O=C(Nc1nc2ccccc2n1CCOc1ccccc1Cl)c1ccccc1", "survival": "17% (active)"}
{"smiles": "COc1ccc(N(C(=O)Cn2nnc3ccccc32)C(C(=O)NCC2CCCO2)c2sccc2C)cc1", "note": "(stereo not drawn)", "survival": "94% (inactive)"}
{"smiles": "Cc1ccc(-n2nnnc2CNC(=O)C(C)(C)C)cc1C", "survival": "46% (active)"}
{"smiles": "CC(=O)N1CCC(N(Cc2ccco2)C(=O)Nc2cccc(C)c2)CC1", "survival": "130% (inactive)"}
{"smiles": "CC(=O)Nc1ccc(NCc2cccs2)cc1", "survival": "101% (inactive)"}
{"smiles": "CCC(=O)Oc1c(Sc2ccc(Cl)cc2)c(C)nn1C(C)(C)C", "survival": "78% (inactive)"}
{"smiles": "COc1ccccc1N1CCN(C(=O)c2ccc3c(c2)CCN3S(=O)(=O)c2ccccc2)CC1", "survival": "62% (inactive)"}
{"smiles": "Cc1ccc2cccc(NC(=O)c3ccc(-c4cccc(Cl)c4Cl)o3)c2n1", "survival": "55% (inactive)"}
{"smiles": "CCOC(=O)CSc1nc2cc(OC)c(OC)cc2c2nc(-c3ccccc3)nn12", "survival": "59% (inactive)"}
{"smiles": "CC(C)Cn1c(=O)c2ccccc2n2c(CCC(=O)Nc3cccc(Cl)c3)nnc12", "survival": "88% (inactive)"}
{"smiles": "O=C(CCn1nnc2ccccc21)N1CCC(O)(c2cccc(F)c2)CC1", "survival": "81% (inactive)"}
{"smiles": "CCc1ccc(-c2nc(CSCC(=O)NCc3ccccc3OC)c(C)o2)cc1", "survival": "62% (inactive)"}
{"smiles": "Cn1cnc(S(=O)(=O)N2CCC(C(=O)N3CCN(c4ccccc4F)CC3)CC2)c1", "survival": "75% (inactive)"}
{"smiles": "Cc1ccc(OCCCCn2nnc3sc4c(c3c2=O)CCC(C)C4)cc1", "note": "(stereo not drawn)", "survival": "56% (inactive)"}
{"smiles": "O=C(NCCN1CCN(c2ccccc2)CC1)Nc1ccccc1Br", "survival": "87% (inactive)"}
{"smiles": "Cc1ccccc1Cn1c(CCCNC(=O)C2CCCCC2)nc2ccccc21", "survival": "90% (inactive)"}
{"smiles": "O=c1cc(CN2CCN(S(=O)(=O)c3ccc(Cl)cc3)CC2)nc2sc(-c3ccccc3F)nn12", "survival": "104% (inactive)"}
{"smiles": "CCN(CC)CC(=O)Oc1ccc(NC2=NS(=O)(=O)c3ccccc32)cc1", "survival": "96% (inactive)"}
{"smiles": "CCCc1nn2c(=O)cc(COC(=O)c3cccc(NC(=O)c4ccc(OCC)cc4)c3)nc2s1", "survival": "0% (active)"}
{"smiles": "CCCCOc1ccc(C(=O)NCCc2csc(-c3cccc(F)c3)n2)cc1", "survival": "96% (inactive)"}
{"smiles": "CCOc1ccccc1N1CCN(C(=O)C2CCN(Cc3ccc(OC)cc3)CC2)CC1", "survival": "98% (inactive)"}
{"smiles": "CCN(CC)c1ccc(C(=O)NCc2ccc3c(c2)CCN3C(=O)c2ccc(F)cc2)cc1", "survival": "84% (inactive)"}
{"smiles": "CCCNS(=O)(=O)c1cc(-c2nnc3c4ccccc4c(C)nn23)ccc1OC", "survival": "100% (inactive)"}
{"smiles": "Cc1ccc(-c2nnc3c4ccccc4c(-c4ccccc4)nn23)cc1", "survival": "134% (inactive)"}
{"smiles": "Cc1ccc(O)c(CNc2cccc3cccnc23)c1", "survival": "79% (inactive)"}
{"smiles": "N#C/C(=C\\c1ccc(-c2ccc(C(=O)O)cc2)o1)c1nc2ccccc2[nH]1", "survival": "77% (inactive)"}
{"smiles": "CCOC(=O)c1cc(-c2ccc(C)cc2)n(CCC(=O)Nc2ccc(C(C)C)cc2)c1C", "survival": "61% (inactive)"}
{"smiles": "CCCC(=O)N1CC(=O)Nc2ccc(Cl)cc2C1c1ccccc1", "note": "(stereo not drawn)", "survival": "69% (inactive)"}
{"smiles": "COc1ccc(CCNC(=O)CN(c2ccccc2)S(=O)(=O)N(C)C)cc1OC", "survival": "62% (inactive)"}
{"smiles": "COc1ccc(-c2nc(SCC(=O)NC3CCCC3)c(-c3ccc(C)cc3)[nH]2)cc1OC", "survival": "57% (inactive)"}
{"smiles": "COC(=O)c1ccc(NC(=O)C(=O)NCCc2sc3nc(-c4ccc(OC)cc4)nn3c2C)cc1", "survival": "83% (inactive)"}
{"smiles": "COc1ccccc1-c1nc(SCC(=O)c2ccc(Cl)cc2)n[nH]1", "survival": "175% (inactive)"}
{"smiles": "COc1ccc(-c2cc(C(F)(F)F)nc(SCC(=O)NCCc3ccccc3)n2)cc1", "survival": "121% (inactive)"}
{"smiles": "CCOc1ccc(CCNC(=O)C2Cc3ccccc3N2C(=O)CC)cc1OCC", "note": "(stereo not drawn)", "survival": "93% (inactive)"}
{"smiles": "CCC(=O)N1CCc2cc(Br)cc(S(=O)(=O)CCC(=O)Nc3ccc(C)c(F)c3)c21", "survival": "86% (inactive)"}
{"smiles": "CC1CCCCN1C(=O)c1cccc(C(=O)N2CCCCC2C)c1", "note": "(stereo not drawn)", "survival": "80% (inactive)"}
{"smiles": "CC(C)N1CC(C(=O)Nc2ccccc2)CC1=O", "note": "(stereo not drawn)", "survival": "73% (inactive)"}
{"smiles": "COc1ccc(NC(=O)CSc2nc(-c3cccs3)cc(C(F)(F)F)n2)c(OC)c1", "survival": "57% (inactive)"}
{"smiles": "CC(=O)Nc1ccc(NC(=O)C(NC(=O)C2CCC(C)CC2)C(C)C)cc1", "note": "(stereo not drawn)", "survival": "128% (inactive)"}
{"smiles": "Cc1cccc(C)c1NC(=O)CN(C)S(=O)(=O)c1ccc2c(c1)n(C)c(=O)c(=O)n2C", "survival": "89% (inactive)"}
{"smiles": "N#CC(C#N)=Cc1cn(CC(=O)Nc2ccccc2)c2ccccc12", "survival": "66% (inactive)"}
